Test results published in PubChem BioAssay (NCI).
The panel holds about 79,000 compounds, 15% with a hit somewhere; the sample as a whole holds those more often. The source made the active and inactive calls. No stated cut-off is given here; in the data, active means growth inhibition above about 70%; inactive means the rest.

Legend:
[1] = NCI Yeast Anticancer Drug Screen. Data for the wt2 strain (AID 169);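 further: 0% = growth of vehicle-treated yeast cultures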; conditions: S. cerevisiae wt2 strain growth inhibition, hits give high values
Procedure, shortened: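 Against vehicle-treated controls, the growth of yeast exposed to each compound was compared, and the inhibition was recorded.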

[2] = NCI Yeast Anticancer Drug Screen. Data for the mlh1 strain (AID 171);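 further: 0% = growth of vehicle-treated control cultures of the same strain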; conditions: S. cerevisiae mlh1 strain growth inhibition, hits give high values
Procedure, shortened: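 Measured: yeast growth. Reference: vehicle-treated controls. Organism: strain with a defined alteration affecting DNA damage repair or cell cycle control, treated with compound.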

[3] = NCI Yeast Anticancer Drug Screen. Data for the sgs1 strain (AID 173);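 further: 0% = growth of vehicle-only control cultures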; conditions: S. cerevisiae sgs1 mutant, hits give high values
Procedure, shortened: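 Each compound was added to cultures of the altered yeast strain. Growth was recorded, and inhibition was derived by comparison with vehicle controls.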

[4] = NCI Yeast Anticancer Drug Screen. Data for the mlh1 rad18 strain (AID 175); conditions: S. cerevisiae mlh1 rad18 strain growth inhibition, hits give high values
Procedure, shortened: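 Genetically defined yeast (DNA repair-deficient) exposed to compounds; growth inhibition determined relative to vehicle.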

[5] = NCI Yeast Anticancer Drug Screen. Data for the rad18 strain (AID 177); conditions: S. cerevisiae rad18 mutant growth inhibition, hits give high values
Procedure, shortened: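 Vehicle-treated cultures served as the baseline for scoring compound-induced growth inhibition in DNA-repair-mutant yeast.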

[6] = NCI Yeast Anticancer Drug Screen. Data for the rad52 strain (AID 147);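 further: 0% = growth of vehicle-treated control cultures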; conditions: S. cerevisiae rad52 mutant growth inhibition, hits give high values
Procedure, shortened: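 The repair-mutant yeast strain was incubated with compounds, then growth was read and inhibition derived relative to vehicle.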

[7] = NCI Yeast Anticancer Drug Screen. Data for the wt1 strain (AID 149);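 further: 0% = growth of vehicle-treated wt1 cultures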; conditions: S. cerevisiae wt1 strain (SPY 50644) growth inhibition, hits give high values
Procedure, shortened: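 wt1 strain grown with compound or vehicle; inhibition taken from the growth difference.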

[8] = NCI Yeast Anticancer Drug Screen. Data for the rad50EPP+ strain (AID 151);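 further: 0% = growth of vehicle-treated control cultures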; conditions: S. cerevisiae rad50 mutant strain, hits give high values
Procedure, shortened: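 Vehicle-normalised growth inhibition; rad50EPP+ yeast strain, altered in DNA damage repair, compound-treated.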

[9] = NCI Yeast Anticancer Drug Screen. Data for the mgt1 strain (AID 153); conditions: S. cerevisiae mgt1 mutant growth inhibition, hits give high values
Procedure, shortened: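 Vehicle-normalized growth inhibition is determined in mgt1 yeast, a strain selected for a defined alteration in DNA repair or cell cycle control.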

[10] = NCI Yeast Anticancer Drug Screen. Data for the rad50 strain (AID 155);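 further: 0% = growth of vehicle-only cultures of the same strain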; conditions: S. cerevisiae rad50 strain growth inhibition, hits give high values
Procedure, shortened: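 DNA repair mutant yeast, compound exposure, growth read-out; inhibition is taken relative to vehicle.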

[11] = NCI Yeast Anticancer Drug Screen. Data for the mec2-1 strain (AID 157); conditions: S. cerevisiae mec2-1 strain, hits give high values
Procedure, shortened: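 Mutant yeast (mec2-1) grown with compound; growth inhibition relative to vehicle control reported.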

[12] = NCI Yeast Anticancer Drug Screen. Data for the rad14 strain (AID 159);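 further: 0% = growth of vehicle-treated control cultures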; conditions: S. cerevisiae rad14 strain growth inhibition, hits give high values
Procedure, shortened: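 DNA repair-defective yeast, compound-exposed; % growth inhibition derived by comparison with vehicle-treated controls.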

[13] = NCI Yeast Anticancer Drug Screen. Data for the sgs1 mgt1 strain (AID 161);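 further: 0% = growth of cultures given vehicle only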; conditions: S. cerevisiae sgs1 mgt1 strain, hits give high values
Procedure, shortened: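 Yeast cells carrying a defined DNA-repair defect were exposed to test compounds. Growth inhibition was measured relative to vehicle-treated controls.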

[14] = NCI Yeast Anticancer Drug Screen. Data for the CLN2oe strain (AID 163);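 further: 0% = growth of vehicle-only control cultures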; conditions: S. cerevisiae CLN2oe strain, hits give high values
Procedure, shortened: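 Compounds are applied to yeast harbouring a defined cell-cycle control change; reduced growth compared with vehicle-treated controls gives the value.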

[15] = NCI Yeast Anticancer Drug Screen. Data for the cln2 rad14 strain (AID 165);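 further: 0% = growth equal to vehicle treated cultures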; conditions: S. cerevisiae cln2 rad14 strain, hits give high values
Procedure, shortened: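 Readout is yeast growth inhibition versus vehicle-treated controls, using a strain with cln2 and rad14 alterations exposed to compound.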

[16] = NCI Yeast Anticancer Drug Screen. Data for the bub3 strain (AID 167); conditions: S. cerevisiae bub3 mutant strain, hits give high values
Procedure, shortened: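 In this screen, a yeast mutant lacking normal mitotic checkpoint function is challenged with compound. Relative growth versus vehicle gives the inhibition value.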

[17] = at 5.0 µM (retest, dose inferred, filed as 0.5)
[18] = at 50.0 µM (retest, dose inferred, filed as 5.0)

Measured: growth inhibition

CCC1(O)C(=O)OCc2c1cc1n(c2=O)Cc2cc3ccccc3nc2-1 (centres undefined)
active: [4]; [18] 70%
inactive: [1]; at 1.2 µM 6% | [1]; at 3.7 µM 4% | [1]; at 11.0 µM -1% | [1]; at 33.0 µM 1% | [1]; at 100.0 µM 10% | [2]; at 1.2 µM -5% | [2]; at 3.7 µM 13% | [2]; at 11.0 µM 15% | [2]; at 33.0 µM 2% | [2]; at 100.0 µM 15% | [3]; at 1.2 µM 1% | [3]; at 3.7 µM 15% | [3]; at 11.0 µM 23% | [3]; at 33.0 µM 35% | [3]; at 100.0 µM 48% | [4]; [17] 36% | [4]; at 50.0 µM -27.3% | [5]; at 1.2 µM -6% | [5]; at 3.7 µM 15% | [5]; at 11.0 µM 21% | [5]; at 33.0 µM 4% | [5]; at 100.0 µM 7%

O=C1c2ccccc2C(=O)C(Cl)C1Cl (centres undefined)
active: [6]; at 11.0 µM 88% | [6]; at 33.0 µM 99% | [6]; at 100.0 µM 98% | [7]; at 11.0 µM 72% | [7]; at 33.0 µM 99% | [7]; at 100.0 µM 99% | [8]; at 11.0 µM 98% | [8]; at 33.0 µM 99% | [8]; at 100.0 µM 98% | [9]; at 11.0 µM 99% | [9]; at 33.0 µM 99% | [9]; at 100.0 µM 99% | [10]; at 11.0 µM 98% | [10]; at 33.0 µM 99% | [10]; [18] 99% | [10]; at 50.0 µM 99.2% | [10]; at 100.0 µM 99% | [11]; at 11.0 µM 90% | [11]; at 33.0 µM 99% | [11]; [18] 99% | [11]; at 50.0 µM 99.4% | [11]; at 100.0 µM 99% | [12]; at 11.0 µM 92% | [12]; at 33.0 µM 99% | [12]; at 100.0 µM 99% | [13]; [18] 99% | [13]; at 50.0 µM 99.5% | [14]; at 11.0 µM 71% | [14]; at 33.0 µM 99% | [14]; at 100.0 µM 98% | [15]; [18] 99% | [15]; at 50.0 µM 99.1% | [16]; [17] 88% | [16]; at 11.0 µM 98% | [16]; at 33.0 µM 99% | [16]; [18] 99% | [16]; at 50.0 µM 99.3% | [16]; at 100.0 µM 99% | [1]; at 11.0 µM 82% | [1]; at 33.0 µM 99% | [1]; at 100.0 µM 99% | [2]; at 11.0 µM 93% | [2]; at 33.0 µM 99% | [2]; at 100.0 µM 99% | [3]; at 11.0 µM 89% | [3]; at 33.0 µM 99% | [3]; at 100.0 µM 99% | [4]; [18] 99% | [4]; at 50.0 µM 99.3% | [5]; at 11.0 µM 91% | [5]; at 33.0 µM 99% | [5]; at 100.0 µM 99%
inactive: [6]; at 1.2 µM 1% | [6]; at 3.7 µM 15% | [7]; at 1.2 µM 7% | [7]; at 3.7 µM 18% | [8]; at 1.2 µM 7% | [8]; at 3.7 µM 36% | [9]; at 1.2 µM 7% | [9]; at 3.7 µM 13% | [10]; at 1.2 µM 5% | [10]; at 3.7 µM 36% | [10]; [17] 29% | [11]; at 1.2 µM 9% | [11]; at 3.7 µM 22% | [11]; [17] 34% | [12]; at 1.2 µM 7% | [12]; at 3.7 µM 18% | [13]; [17] 33% | [14]; at 1.2 µM 4% | [14]; at 3.7 µM 10% | [15]; [17] 10% | [16]; at 1.2 µM 13% | [16]; at 3.7 µM 35% | [1]; at 1.2 µM 9% | [1]; at 3.7 µM 24% | [2]; at 1.2 µM 1% | [2]; at 3.7 µM 4% | [3]; at 1.2 µM 4% | [3]; at 3.7 µM 15% | [4]; [17] 21% | [5]; at 1.2 µM 1% | [5]; at 3.7 µM 10%

O=[N+]([O-])c1oc2ccc3ccccc3c2c1CCO
inactive: [7]; at 1.2 µM 2% | [7]; at 3.7 µM 14% | [8]; at 1.2 µM 63% | [9]; at 1.2 µM 7% | [9]; at 3.7 µM 27% | [14]; at 1.2 µM 29% | [14]; at 3.7 µM 66% | [16]; at 1.2 µM -17% | [16]; at 3.7 µM -3% | [16]; [17] 14% | [1]; at 1.2 µM 5% | [1]; at 3.7 µM 19% | [2]; at 1.2 µM 10% | [2]; at 3.7 µM 44%
active: [6]; at 1.2 µM 89% | [6]; at 3.7 µM 94% | [6]; at 11.0 µM 97% | [6]; at 33.0 µM 98% | [6]; at 100.0 µM 98% | [7]; at 11.0 µM 75% | [7]; at 33.0 µM 97% | [7]; at 100.0 µM 98% | [8]; at 3.7 µM 84% | [8]; at 11.0 µM 95% | [8]; at 33.0 µM 97% | [8]; at 100.0 µM 98% | [9]; at 11.0 µM 85% | [9]; at 33.0 µM 98% | [9]; at 100.0 µM 99% | [10]; at 1.2 µM 83% | [10]; at 3.7 µM 90% | [10]; [17] 89% | [10]; at 11.0 µM 96% | [10]; at 33.0 µM 98% | [10]; [18] 99% | [10]; at 50.0 µM 99% | [10]; at 100.0 µM 98% | [11]; at 1.2 µM 79% | [11]; at 3.7 µM 92% | [11]; [17] 97% | [11]; at 11.0 µM 98% | [11]; at 33.0 µM 99% | [11]; [18] 99% | [11]; at 50.0 µM 98.2% | [11]; at 100.0 µM 99% | [12]; at 1.2 µM 94% | [12]; at 3.7 µM 97% | [12]; at 11.0 µM 98% | [12]; at 33.0 µM 99% | [12]; at 100.0 µM 99% | [13]; [17] 92% | [13]; [18] 98% | [13]; at 50.0 µM 99.3% | [14]; at 11.0 µM 87% | [14]; at 33.0 µM 97% | [14]; at 100.0 µM 99% | [15]; [17] 98% | [15]; [18] 99% | [15]; at 50.0 µM 98.5% | [16]; at 11.0 µM 78% | [16]; at 33.0 µM 98% | [16]; [18] 99% | [16]; at 50.0 µM 97.8% | [16]; at 100.0 µM 99% | [1]; at 11.0 µM 80% | [1]; at 33.0 µM 97% | [1]; at 100.0 µM 99% | [2]; at 11.0 µM 88% | [2]; at 33.0 µM 98% | [2]; at 100.0 µM 99% | [3]; at 1.2 µM 82% | [3]; at 3.7 µM 88% | [3]; at 11.0 µM 95% | [3]; at 33.0 µM 98% | [3]; at 100.0 µM 99% | [4]; [17] 95% | [4]; [18] 99% | [4]; at 50.0 µM 96.7% | [5]; at 1.2 µM 97% | [5]; at 3.7 µM 96% | [5]; at 11.0 µM 97% | [5]; at 33.0 µM 98% | [5]; at 100.0 µM 99%
